Experiment [1] in a line: Caspase-3/7 induction in HepG2 cells by small molecules, qHTS assay (AID 1346978). Note: nearly all actives have a fitted effect of over 15% in size. An outline of the steps:
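Wild-type HepG2 cells (2,000/well) were settled 5 h at 37 C, 5% CO2, then exposed to compounds in DMSO for 17 h. Caspase-3/7 activity was read by luminescence 30 min after adding Caspase-Glo 3/7 reagent at room temperature.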

A short description of experiment [2]: Caspase-3/7 induction in CHO-K1 cells by small molecules, qHTS cell viability counter screen (AID 1346979). Note: nearly all actives have a fitted effect of over 35% in size. Note: potency is the fitted concentration of half-maximal effect. The method in brief:
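CellTiter-Fluor viability check, qHTS format: wild-type CHO-K1, 16hr compound treatment, 1hr reagent incubation, fluorescence read.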
Background: In qHTS, concentration-response curves come from the screen itself.

Experiment [3] can be described thus: Caspase-3/7 induction in CHO-K1 cells by small molecules, qHTS assay (AID 1346980). Note: nearly all actives have a fitted effect of over 15% in size. An outline of the steps:
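Wild-type cells were seeded at 1,500 per well and settled 5 hr at 37 C, 5% CO2, then exposed to DMSO-dissolved compounds for 17 hr. Caspase-Glo 3/7 reagent was added, and luminescence was read after 30min at room temperature.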

Experiment [4] deals with Nuclear receptor subfamily 1 group I member 2 (Homo sapiens) (UniProt O75469). Nature of the experiment: Human pregnane X receptor (PXR) small molecule agonists, qHTS assay (AID 1346982). Note: nearly all actives have a fitted effect of over 35% in size. Note: potency is the fitted concentration of half-maximal effect. An outline of the steps:
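Reporter HepG2 cells expressing PXR-Luc are cultured in charcoal-stripped FBS (5%), treated with compounds for 24 hr at 37 C, and assayed by ONE-Glo luminescence after 30 min at room temperature.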

Experiment [5] has as its target Acetylcholinesterase (Homo sapiens) (UniProt P22303). In words: Acetylcholinesterase (AChE) small molecule antagonists: colormetric cell-based qHTS assay (AID 1347395; calls by dose curve; note: nearly all actives have a fitted effect of over 30% in size; note: potency is the fitted concentration of half-maximal effect). An outline of the steps:
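AChE inhibition read colorimetrically via DTNB–thiocholine in SH-SY5Y cells. Compound 30 min, substrate 90 min, both 37 C.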

The target is the same in experiment [6]. Nature of the experiment: Acetylcholinesterase (AChE) small molecule antagonists: enzyme-based qHTS assay with human liver microsomes (AID 1347399; calls by dose curve; note: nearly all actives have a fitted effect of over 60% in size). As to conditions: Potency: qHTS inhibition. An outline of the steps:
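Recombinant human AChE (50 mU/mL in the enzyme mix) and human liver microsomes (0.25 mg/mL final) were preincubated with compound and NADPH (0.25 mg/mL final) for 30 min at 37 C. Acetylthiocholine/DTNB was then added; thiocholine was read colorimetrically after 10 min at room temperature.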

Experiment [7] has as its target Cytochrome P450 2C19 (Homo sapiens) (UniProt P33261). Nature of the experiment: Cytochrome P450 Family 2 Subfamily C Member 19 (CYP2C19) small molecule antagonists: luciferase reporter qHTS assay (AID 1671197). Note: nearly all actives have a fitted effect of over 65% in size. Note: potency is the fitted concentration of half-maximal effect. The method in brief:
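P450-Glo CYP2C19 system: enzyme-substrate mix with compound 10 min at room temperature, then NADPH regeneration solution, 1 h at 37C. Proluciferin-to-luciferin conversion detected by luminescence after 20 min with detection reagent; ketoconazole as positive control.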
On the technique in general: A reporter such as luciferase makes a cellular process visible.

For experiment [8], the target named is Cytochrome P450 1A2 (Homo sapiens) (UniProt P05177). In words: Cytochrome P450 Family 1 Subfamily A Member 2 (CYP1A2) small molecule antagonists: luciferase reporter qHTS assay (AID 1671199). Note: nearly all actives have a fitted effect of over 50% in size. Note: potency is the fitted concentration of half-maximal effect. The method in brief:
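Steps: enzyme-substrate mix dispensed; test compounds and furafylline control pinned in; 10 min room temperature; NADPH regeneration solution added, 1 h; reaction stopped with luciferin detection reagent; luminescence read after 20 min.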

Experiment [9] addresses Voltage-gated inwardly rectifying potassium channel KCNH2 (Homo sapiens) (UniProt Q12809). In words: Human Ether-a-go-go-Related Gene (hERG) channel small molecule antagonists: fluorescence cell-based qHTS assay (AID 1671200). Note: nearly all actives have a fitted effect of over 50% in size. Note: potency is the fitted concentration of half-maximal effect. An outline of the steps:
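Kinetic two-minute fluorescence traces, sampled at 1 s, were collected following thallium stimulus of U2OS cells (1000 per well) that had been cultured overnight at 37 C and loaded with FluxOR II.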
On the technique in general: The hERG channel carries a current that helps repolarise heart muscle cells.

The target in experiment [10] is Cytochrome P450 3A4 (Homo sapiens) (UniProt P08684). Nature of the experiment: Cytochrome P450 Family 3 Subfamily A Member 4 (CYP3A4) small molecule antagonists: luciferase reporter qHTS assay (AID 1671201). Note: nearly all actives have a fitted effect of over 50% in size. Note: potency is the fitted concentration of half-maximal effect. The method in brief:
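Proluciferin-to-luciferin conversion by CYP3A4, NADPH-regenerated, 1 h RT; luminescence read as RLU. Ketoconazole as control.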

Experiment [11] can be described thus: Caspase-3/7 induction in HepG2 cells by small molecules, qHTS cell viability counter screen (AID 1346981). Note: series mostly up to about 92 µM; nearly all actives have a fitted effect of over 30% in size. An outline of the steps: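 In this quantitative HTS counter screen, compounds delivered in DMSO were left on unmodified HepG2 cells for 16 hr at 37 C. Viability was then determined fluorometrically with CellTiter-Fluor, in parallel with caspase-3/7 induction in the same wells.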

Experiment [12] deals with Acetylcholinesterase (Homo sapiens) (UniProt P22303). In words: Acetylcholinesterase (AChE) small molecule antagonists: enzyme-based qHTS assay (AID 1347397; calls by dose curve; note: nearly all actives have a fitted effect of over 55% in size; note: potency is the fitted concentration of half-maximal effect). The note with it: Potency: AChE enzyme activity inhibition. The method in brief:
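Compound or DMSO vehicle was pin-transferred onto recombinant human AChE (50 mU/mL as dispensed) and left 30 min at room temperature. Acetylthiocholine with DTNB then started the reaction, read colorimetrically 10 min later.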

Experiment [13] shares this target. Nature of the experiment: Acetylcholinesterase (AChE) small molecule antagonists: fluorescence cell-based qHTS assay (AID 1347398; calls by dose curve; note: nearly all actives have a fitted effect of over 50% in size; note: potency is the fitted concentration of half-maximal effect). The note with it: Potency: AChE activity. The method in brief: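 Using neuroblastoma SH-SY5Y cells as the enzyme source, test chemicals are preincubated 30 min at 37 C; AChE-driven acetylthiocholine cleavage is then quantified by thiocholine-dependent Thiolite Green fluorescence after 40 min at room temperature.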

Experiment [14] has as its target Cytochrome P450 2D6 (Homo sapiens) (UniProt P10635). Nature of the experiment: Cytochrome P450 Family 2 Subfamily D Member 6 (CYP2D6) small molecule antagonists: luciferase reporter qHTS assay (AID 1671196). Note: nearly all actives have a fitted effect of over 50% in size. Note: potency is the fitted concentration of half-maximal effect. An outline of the steps: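 Test chemicals meet CYP2D6 plus proluciferin substrate (10 min, RT); NADPH regenerating solution then drives turnover for 1 h. Detection reagent halts the reaction; luminescence measured after 20 min.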

The target in experiment [15] is Cytochrome P450 2C9 (Homo sapiens) (UniProt P11712). Nature of the experiment: Cytochrome P450 Family 2 Subfamily C Member 9 (CYP2C9) small molecule antagonists: luciferase reporter qHTS assay (AID 1671198). Note: nearly all actives have a fitted effect of over 50% in size. Note: potency is the fitted concentration of half-maximal effect. An outline of the steps:
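CYP2C9 activity was measured with a P450-Glo proluciferin substrate. Enzyme–substrate mix was held with compound for 10 min at room temperature, then NADPH regeneration solution was added for 1 h at 37C. Luciferin product was read as luminescence.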

For experiment [16], the target named is Nuclear receptor subfamily 1 group I member 2 (Homo sapiens) (UniProt O75469). Nature of the experiment: CYP3A4 induction through human pregnane X receptor (PXR) by small molecules, qHTS assay (AID 1346984). Note: nearly all actives have a fitted effect of over 40% in size. An outline of the steps: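 Induction measured in HepG2-based DPX-2 cells co-expressing human PXR and a CYP3A4 promoter-driven luciferase. After a 24-hour compound exposure, cells received CYP3A4 luciferin substrate at 3uM final for 3 hours, and light output was then recorded.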

Experiment [17] shares this target. In words: Human pregnane X receptor (PXR) activation by small molecules, qHTS assay (AID 1346985). Note: nearly all actives have a fitted effect of over 40% in size. The method in brief:
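DPX-2 cells (HepG2 co-transfected with a PXR response element and a CYP3A4-promoter luciferase construct) were seeded at 2,000 per well, rested 5 hr at 37C, then exposed to DMSO-dissolved compounds for 24 hr. Activation was read as luciferase luminescence.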

Each structure is given as a SMILES string. Inconclusive results are not listed. Activity calls are given as the source filed them. Unless noted, calls come from the whole dose curve; as a rule, active = well fitted curve in the direction sought with a large enough effect in the repeat runs; inconclusive = weak or mixed curves; inactive = no such curve, though single readings can be large; an effect the other way counts as inactive or inconclusive.

Sequence of Cytochrome P450 3A4 (Homo sapiens) (P08684 whole entry, looked up): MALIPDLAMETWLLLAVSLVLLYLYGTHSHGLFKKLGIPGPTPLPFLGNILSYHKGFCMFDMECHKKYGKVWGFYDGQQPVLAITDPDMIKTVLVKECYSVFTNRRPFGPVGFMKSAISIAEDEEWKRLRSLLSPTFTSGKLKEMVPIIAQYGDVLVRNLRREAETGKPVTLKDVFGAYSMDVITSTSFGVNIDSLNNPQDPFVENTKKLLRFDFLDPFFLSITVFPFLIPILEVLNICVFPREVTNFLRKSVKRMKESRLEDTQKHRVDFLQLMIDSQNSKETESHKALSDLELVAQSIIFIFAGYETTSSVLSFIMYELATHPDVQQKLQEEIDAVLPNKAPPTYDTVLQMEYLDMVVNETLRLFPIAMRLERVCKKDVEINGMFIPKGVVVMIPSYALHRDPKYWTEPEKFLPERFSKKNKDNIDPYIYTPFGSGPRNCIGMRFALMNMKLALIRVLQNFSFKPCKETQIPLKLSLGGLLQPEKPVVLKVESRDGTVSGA
Sequence of Acetylcholinesterase (Homo sapiens) (P22303 whole entry, looked up): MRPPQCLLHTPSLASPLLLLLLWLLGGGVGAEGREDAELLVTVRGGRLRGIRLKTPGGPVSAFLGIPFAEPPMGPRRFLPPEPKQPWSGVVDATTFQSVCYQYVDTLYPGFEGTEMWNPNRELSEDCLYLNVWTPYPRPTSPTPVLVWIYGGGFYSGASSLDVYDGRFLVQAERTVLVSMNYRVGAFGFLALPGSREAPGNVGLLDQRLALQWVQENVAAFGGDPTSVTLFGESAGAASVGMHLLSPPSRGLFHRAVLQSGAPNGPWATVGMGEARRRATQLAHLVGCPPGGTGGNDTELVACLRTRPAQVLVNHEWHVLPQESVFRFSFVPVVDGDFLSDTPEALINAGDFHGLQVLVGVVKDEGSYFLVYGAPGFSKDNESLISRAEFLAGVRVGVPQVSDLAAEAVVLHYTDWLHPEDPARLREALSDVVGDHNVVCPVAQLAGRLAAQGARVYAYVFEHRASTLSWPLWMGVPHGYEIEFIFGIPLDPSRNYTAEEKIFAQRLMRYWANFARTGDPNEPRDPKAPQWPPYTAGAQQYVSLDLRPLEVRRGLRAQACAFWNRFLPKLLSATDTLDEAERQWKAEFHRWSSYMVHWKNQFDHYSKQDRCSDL
Sequence of Cytochrome P450 2D6 (Homo sapiens) (P10635 whole entry, looked up): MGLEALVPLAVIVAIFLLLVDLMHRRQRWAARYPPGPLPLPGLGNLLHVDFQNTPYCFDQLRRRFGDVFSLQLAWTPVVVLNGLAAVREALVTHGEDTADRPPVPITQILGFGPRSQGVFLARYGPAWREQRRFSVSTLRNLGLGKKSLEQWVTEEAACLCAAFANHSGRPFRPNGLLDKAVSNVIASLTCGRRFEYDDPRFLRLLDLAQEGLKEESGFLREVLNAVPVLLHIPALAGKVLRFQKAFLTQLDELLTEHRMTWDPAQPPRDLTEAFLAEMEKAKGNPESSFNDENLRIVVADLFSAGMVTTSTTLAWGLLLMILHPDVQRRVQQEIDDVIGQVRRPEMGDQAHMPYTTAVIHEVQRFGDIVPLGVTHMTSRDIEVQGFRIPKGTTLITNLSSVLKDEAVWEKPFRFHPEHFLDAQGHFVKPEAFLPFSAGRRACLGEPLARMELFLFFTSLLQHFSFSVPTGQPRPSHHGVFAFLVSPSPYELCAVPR
Sequence of Nuclear receptor subfamily 1 group I member 2 (Homo sapiens) (O75469 whole entry, looked up): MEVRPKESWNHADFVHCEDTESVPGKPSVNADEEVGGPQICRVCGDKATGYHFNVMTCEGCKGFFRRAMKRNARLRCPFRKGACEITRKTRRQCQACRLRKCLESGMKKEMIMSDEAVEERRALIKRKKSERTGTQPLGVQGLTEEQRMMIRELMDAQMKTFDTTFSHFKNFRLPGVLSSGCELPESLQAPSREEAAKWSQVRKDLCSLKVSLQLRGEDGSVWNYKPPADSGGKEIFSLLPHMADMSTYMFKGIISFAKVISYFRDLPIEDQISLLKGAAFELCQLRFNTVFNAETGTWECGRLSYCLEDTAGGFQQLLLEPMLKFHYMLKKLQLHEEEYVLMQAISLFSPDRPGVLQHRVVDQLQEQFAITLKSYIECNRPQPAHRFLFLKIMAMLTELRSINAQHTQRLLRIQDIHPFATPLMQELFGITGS
Sequence of Cytochrome P450 2C9 (Homo sapiens) (P11712 whole entry, looked up): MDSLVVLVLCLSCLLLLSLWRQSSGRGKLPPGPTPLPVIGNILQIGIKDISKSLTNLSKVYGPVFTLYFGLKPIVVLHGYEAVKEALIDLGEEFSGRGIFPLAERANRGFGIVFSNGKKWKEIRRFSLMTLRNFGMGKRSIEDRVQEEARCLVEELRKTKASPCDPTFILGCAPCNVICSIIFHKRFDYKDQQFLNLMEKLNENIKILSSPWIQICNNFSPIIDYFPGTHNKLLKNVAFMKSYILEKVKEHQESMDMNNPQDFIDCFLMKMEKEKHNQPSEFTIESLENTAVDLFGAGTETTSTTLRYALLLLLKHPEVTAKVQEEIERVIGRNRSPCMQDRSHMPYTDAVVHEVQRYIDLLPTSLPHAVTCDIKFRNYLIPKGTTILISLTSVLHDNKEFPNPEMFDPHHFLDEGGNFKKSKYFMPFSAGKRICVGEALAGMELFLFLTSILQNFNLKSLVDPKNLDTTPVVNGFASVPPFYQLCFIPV
Sequence of Cytochrome P450 2C19 (Homo sapiens) (P33261 whole entry, looked up): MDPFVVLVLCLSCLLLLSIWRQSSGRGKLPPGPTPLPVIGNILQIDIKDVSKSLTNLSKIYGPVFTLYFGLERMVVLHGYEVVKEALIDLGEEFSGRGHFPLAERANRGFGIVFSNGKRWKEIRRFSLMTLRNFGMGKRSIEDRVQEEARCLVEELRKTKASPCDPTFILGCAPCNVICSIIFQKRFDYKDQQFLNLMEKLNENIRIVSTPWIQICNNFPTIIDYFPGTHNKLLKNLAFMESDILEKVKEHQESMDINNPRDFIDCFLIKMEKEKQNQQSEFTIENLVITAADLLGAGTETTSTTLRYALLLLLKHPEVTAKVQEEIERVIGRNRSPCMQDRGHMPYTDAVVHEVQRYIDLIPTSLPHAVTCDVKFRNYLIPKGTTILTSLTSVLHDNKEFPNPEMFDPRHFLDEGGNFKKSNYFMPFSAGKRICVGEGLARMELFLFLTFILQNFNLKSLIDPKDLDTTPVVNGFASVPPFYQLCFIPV
Sequence of Voltage-gated inwardly rectifying potassium channel KCNH2 (Homo sapiens) (Q12809 whole entry, looked up): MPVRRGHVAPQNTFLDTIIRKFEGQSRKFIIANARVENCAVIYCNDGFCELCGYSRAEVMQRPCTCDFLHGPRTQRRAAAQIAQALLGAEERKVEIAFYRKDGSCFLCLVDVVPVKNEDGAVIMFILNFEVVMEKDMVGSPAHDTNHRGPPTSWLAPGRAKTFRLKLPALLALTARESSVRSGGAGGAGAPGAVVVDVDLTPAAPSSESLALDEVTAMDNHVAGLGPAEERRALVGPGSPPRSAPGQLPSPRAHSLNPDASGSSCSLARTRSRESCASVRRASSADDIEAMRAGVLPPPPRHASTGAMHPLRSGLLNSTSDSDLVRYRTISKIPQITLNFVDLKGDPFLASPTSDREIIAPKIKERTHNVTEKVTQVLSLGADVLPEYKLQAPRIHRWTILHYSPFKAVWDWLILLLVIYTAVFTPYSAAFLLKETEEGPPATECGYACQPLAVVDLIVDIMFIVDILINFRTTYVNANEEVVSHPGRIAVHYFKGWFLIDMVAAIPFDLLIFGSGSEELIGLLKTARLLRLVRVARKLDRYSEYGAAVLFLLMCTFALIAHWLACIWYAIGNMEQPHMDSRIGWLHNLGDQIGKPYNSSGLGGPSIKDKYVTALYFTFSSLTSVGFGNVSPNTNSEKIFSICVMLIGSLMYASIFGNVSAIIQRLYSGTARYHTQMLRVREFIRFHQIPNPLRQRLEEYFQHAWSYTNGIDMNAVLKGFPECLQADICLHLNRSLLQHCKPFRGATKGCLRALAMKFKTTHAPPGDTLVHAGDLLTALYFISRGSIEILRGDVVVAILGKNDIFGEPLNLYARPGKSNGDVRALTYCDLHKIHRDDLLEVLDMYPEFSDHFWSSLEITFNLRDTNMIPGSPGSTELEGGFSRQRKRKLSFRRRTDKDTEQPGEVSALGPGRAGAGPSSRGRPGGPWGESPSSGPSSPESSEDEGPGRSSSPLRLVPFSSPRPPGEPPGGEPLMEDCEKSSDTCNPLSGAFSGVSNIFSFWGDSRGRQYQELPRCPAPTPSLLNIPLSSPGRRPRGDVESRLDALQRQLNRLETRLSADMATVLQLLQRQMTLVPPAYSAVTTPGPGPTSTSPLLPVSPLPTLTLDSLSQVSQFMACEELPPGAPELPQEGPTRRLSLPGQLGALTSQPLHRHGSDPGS
Sequence of Cytochrome P450 1A2 (Homo sapiens) (P05177 whole entry, looked up): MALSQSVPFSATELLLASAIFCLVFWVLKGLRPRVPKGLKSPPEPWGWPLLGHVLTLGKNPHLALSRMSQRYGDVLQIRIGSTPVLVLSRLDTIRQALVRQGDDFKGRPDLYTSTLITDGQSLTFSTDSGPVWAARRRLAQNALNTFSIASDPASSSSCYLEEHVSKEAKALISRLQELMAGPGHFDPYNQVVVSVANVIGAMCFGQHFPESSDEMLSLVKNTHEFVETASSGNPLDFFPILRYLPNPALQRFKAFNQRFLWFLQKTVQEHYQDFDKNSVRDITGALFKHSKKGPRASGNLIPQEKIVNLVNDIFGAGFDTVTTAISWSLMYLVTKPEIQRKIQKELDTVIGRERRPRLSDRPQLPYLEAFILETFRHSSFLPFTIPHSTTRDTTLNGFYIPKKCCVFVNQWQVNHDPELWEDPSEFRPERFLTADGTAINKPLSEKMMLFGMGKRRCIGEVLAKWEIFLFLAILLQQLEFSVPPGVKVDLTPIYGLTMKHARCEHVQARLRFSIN

Take `CN(N=O)c1ccc([N+](=O)[O-])cc1`: the Potency result in [1], in experiment [2], in [3], in experiment [4], in [6] and in experiment [9] was “inactive” each time. In addition, in experiment [10], the Potency entry is “inactive”. Also, the results for the Potency in [5], in [7] and in experiment [8] were 63.3 µM (active), 35.6 µM (active) and 6.33 µM (active), respectively.

For `Cc1ccccc1C(=O)Nc1cccc(OC(C)C)c1`, the Potency entry in [1], in experiment [3], in [11], in [5], in experiment [12] and in experiment [13] was “inactive” in each case. In addition, the Potency entry in [6], in experiment [14], in experiment [9] and in experiment [10] was “inactive” in each case. Also, the Potency in experiment [4] is 13.7 µM (active); in [7] it was 7.96 µM (active); in experiment [15] it was 22.4 µM (active); in experiment [8], 5.64 µM (active).

For `CNP(=O)(OC)Oc1ccc(C(C)(C)C)cc1Cl` (stereo unspecified), the Potency result in experiment [1], in experiment [3], in [11], in experiment [6], in [9] and in [10] was “inactive” each time. The Potency in experiment [4] was 17.2 µM (active); in experiment [5], 71 µM (active); in experiment [12], 79.6 µM (active); in experiment [13], 31.7 µM (active); in experiment [14], 71 µM (active); in experiment [7], 8.94 µM (active). Further, the Potency in experiment [15] and in experiment [8] was 35.6 µM (active) throughout.

Turning to `CN1[C@@H]2CC[C@H]1CC(OC(=O)c1cc(Cl)cc(Cl)c1)C2` (stereo partly specified), the Potency entry in experiment [1], in [2], in experiment [3], in [4], in experiment [13] and in experiment [6] was “inactive” each time. Moreover, the Potency entry in [7], in experiment [15] and in experiment [10] was “inactive” each time. In addition, the Potency in [14] was 0.055 µM (active); in experiment [9], 7.56 µM (active).

As to `C=CC(=O)OCCCCO`, the Potency entry in [1], in [3], in [4], in experiment [12], in [13] and in experiment [6] was “inactive” in each case. Further, the Potency result in experiment [14], in [7], in experiment [15], in [9] and in [10] was “inactive” each time. The Potency in experiment [2] was 54.5 µM (active).

Turning to `OCCCBr`, the Potency entry in experiment [1], in experiment [2], in [3], in experiment [4], in experiment [12] and in experiment [13] was “inactive” in each case. In addition, the Potency entry in [6] and in [9] was “inactive” throughout. The Potency in experiment [7] is 3.99 µM (active); in [8], 61.8 µM (active).

Take `C[C@]12CC[C@H]3[C@@H](CCC4=CC(=O)CC[C@@H]43)[C@@H]1CC[C@@H]2OC(=O)CCC1CCCCC1`: the Potency result in [1], in experiment [2], in experiment [3], in experiment [4], in experiment [5] and in experiment [12] was “inactive” throughout. The Potency result in [13], in experiment [6], in experiment [14] and in experiment [10] was “inactive” throughout. Further, the Potency in experiment [15] is 17.4 µM (active).

Turning to `CC(O)(CS(=O)(=O)c1ccc(F)cc1)C(=O)Nc1ccc(C#N)c(C(F)(F)F)c1` (stereo unspecified), the Potency result in experiment [1], in experiment [3], in experiment [11], in experiment [16], in experiment [17] and in experiment [5] was “inactive” each time. Further, the Potency entry in experiment [12], in experiment [13], in experiment [6], in [14], in experiment [8] and in [9] was “inactive” throughout. The Potency in experiment [4] was 31.8 µM (active); in experiment [7] it was 3.69 µM (active); in experiment [15] it was 13.1 µM (active); in [10] it was 2.33 µM (active).

For the compound `CO/C=C(/C(=O)OC)c1ccccc1COc1cccc(C(F)(F)F)n1`, the Potency result in [1], in [3], in experiment [5], in [13], in experiment [6] and in experiment [9] was “inactive” each time. Further, the Potency entry in [10] is “inactive”. The Potency in experiment [2] is 0.385 µM (active); in experiment [4], 34.3 µM (active); in experiment [14], 39.9 µM (active); in experiment [7], 0.709 µM (active); in [15], 39.9 µM (active); in experiment [8] it was 35.5 µM (active).
